This is part of a sample that, as a whole, favours compounds with a hit. Of some 83,000 tested, about 20% had one in any assay.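 Interpretation: 100, growth as untreated; towards 0, rising growth inhibition; 0, no net growth; 0 to -100, cell death. Compounds scoring below 10 were considered active.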 Values without a mark were called inactive. The source made the active and inactive calls.

Among the data in PubChem BioAssay (NCI) are growth values, retold here.

The subject of this experiment is T-47D breast. As to the kind of experiment: NCI-60 one-dose screen, 48 h (100 = growth as untreated, 0 = no growth, -100 = all killed). The conditions noted are these: 10 µM. The method, then:
Growth inhibition of the T-47D human tumor cell line is measured as a screen for anti-cancer activity. Cells are grown in 96 well plates and exposed to the test compound for 48 hours. Compounds are tested at a single concentration, which is 10^-5 M for most compounds. The reported endpoint is percent growth (GI% or GIPRCNT), where numbers from 0 - 100% represent growth inhibition, and numbers from -100% - 0 represent cell death. For example, a value of 40 represents 60% growth inhibition. A value of 0 means no net growth occurred over the course of the experiment. A value of -40 indicates 40% of cells at the beginning of the experiment died by the end of the experiment. A value of -100 means all cells are dead at the end of the experiment.
NCI-60 Human Tumor Cell Lines Screen was performed using the standard one-dose NCI protocol, which is described in more detail at https://dtp.cancer.gov/discovery_development/nci-60/default.htm.
Compounds with GIPRCNT values below 10 were considered active. Activity score was based on GIPRCNT using the following formula: […]
Score is 0 for GIPRCNT values of 100 or above, 50 for GIPRCNT values of 0, and 100 for GIPRCNT values of -100.
For the compound `O=C(Nc1ccc(OCc2ccccc2)cc1)Nc1ccc(Cl)c(C(F)(F)F)c1`, the growth is -2.54% (active).

Turning to `CCOC(=O)C1=C(N)N(c2ccccc2)C2=C(C(=O)CC(C)(C)C2)C1c1ccccc1OC` (stereo not given), the growth was 92.7%.

`Nc1nnc(-c2c[nH]c3ccc(F)cc23)c(-c2c[nH]c3ncccc23)n1`: the growth was 31.7%.

On to `CCN1CCN(Cc2ccc(C(=O)Nc3cccc(-c4cn(-c5ccc6oc(=O)ccc6c5)nn4)c3)cc2C(F)(F)F)CC1`, for which the growth is 82.9%.

In the case of `COC[C@@H](CC(C)C)N=C1NC(=O)/C(=C/c2ccc3ncoc3c2)N1`, the growth was -4.84% (active).

On to `C[C@H]1[C@H](C)CC[C@]2(COC(=O)CCC(=O)NCC#CCN3CCNCC3)CC[C@]3(C)C(=CC[C@@H]4[C@@]5(C)CCCNC(C)(C)[C@@H]5CC[C@]43C)[C@H]12`, for which the growth was 40%.

Consider `COc1ccc2c(c1)N=C(C(=O)O)/C2=C/c1sc(Nc2ccc(O)cc2)nc1O`, for which the growth was 45.4%.

Consider `CCOC(=O)C1=C(N)N(c2ccc(Cl)cc2)C2=C(C(=O)CC(C)(C)C2)C1c1ccc(N2CCOCC2)cc1` (stereo not given), for which the growth is 90.8%.

With `Nc1cccnc1/C=N/NC(=S)NCCNC(=O)c1ccc(-n2nc(-c3ccccc3O)nc2-c2ccccc2O)cc1`, the growth was 7.42% (active).

With `Cc1cc(C)cc(Oc2cccc(-c3c(C)nnn3C3CCN(CCN(C)C)CC3)n2)c1`, the growth is 24.8%.

Turning to `COc1ccc(C(C)=C(c2ccc(OCCCN(C)C)cc2)c2ccc(OCCCN(C)C)cc2)cc1`, the growth is -76.2% (active).

For the compound `C/C(=C\c1ccc(O)cc1O)c1ccc2ccc(O)cc2[o+]1`, the growth was 56%.

For `O=C(CN1CCN(c2ncnc3c2cnn3-c2ccccc2)CC1)Nc1nncs1`, the growth is 27.9%.

Consider `O=C(Nc1ccncc1)c1ccc(-n2c(=O)[nH]c3ccccc3c2=O)cc1`, for which the growth was 81.7%.

For `COC1=C[C@@]23CCC(=O)N2CCc2cc4c(cc2[C@H]3[C@H]1OC(=O)C(C)(C)O)OCO4`, the growth was 91.6%.

With `OCc1[nH]nc2cc(Nc3ncc4ccc(Br)c(OC5CCC(O)CC5)c4n3)ccc12` (stereo not given), the growth was 2.7% (active).

`O=C(NO)c1ccc(-c2nc3ccc4[nH]ncc4c3c3c2CCCC3)cc1`: the growth was -8.47% (active).

For the compound `O=c1[nH]c2ccccc2cc1CSc1ccc(Nc2nccc(-c3ccc(C(F)(F)F)cc3)n2)cc1`, the growth is 18.8%.

`O=C(NO)c1ccc(Cn2ccc3c(Nc4ccccc4)ncnc32)cc1`: the growth is -8.19% (active).

Take `C=C1CCC2C3(C)COC(c4cc(F)cc(F)c4)OC3CCC2(C)C1C/C=C1/C(=O)OCC1O` (stereo not given): the growth was -50.1% (active).

For `N#Cc1c(NC(=O)c2ccc(C(F)(F)F)c(Cl)c2)sc2c1CCC(=O)C2`, the growth was -53% (active).

Consider `O=C1Nc2ccc(F)cc2/C1=C/c1cccc(OCc2ccccc2)c1`, for which the growth was 13.8%.

Take `CC1=C2C(=C[C@@](C)(COCOCCCl)[C@@H]2O)C(=O)[C@](C)(O)C12CC2`: the growth was -15.8% (active).

`CC(C)C(=O)Nc1ccc(C(=O)NC(=S)Nc2ccc(C(=O)O)cc2)cc1`: the growth is 98.9%.

On to `O=C(Nc1cccc([N+](=O)[O-])c1)Nc1cccc([N+](=O)[O-])c1`, for which the growth was 40.6%.

Consider `COc1ccc(-c2cc(C(=O)N=Nc3c(O)[nH]c4ccc(Br)cc34)c3ccccc3n2)cc1`, for which the growth was 58.4%.

Consider `O=C(Nc1ccc(Cl)c(C(F)(F)F)c1)c1cncc(C#Cc2cnc3ccc(N4CCOCC4)nn23)c1`, for which the growth is 1.27% (active).

In the case of `CN1CCN(Cc2ccc(NC(=O)c3cncc(C#Cc4cnc5ccc(N[C@@H]6CCOC6)nn45)c3)cc2C(F)(F)F)CC1`, the growth was -63.2% (active).

For `O=C(c1ccc(O)cc1)C1[C@H](c2ccccc2Br)[C@@H](c2ccccc2)NC12C(=O)Nc1ccc(Br)cc12` (stereo not given in full), the growth is 61.7%.

As to `O=c1oc2ccc(-c3ccc(F)cc3F)cc2c(=O)n1-c1ccc(Cl)c(C(F)(F)F)c1`, the growth is -12.5% (active).

`COc1ccc(-c2ccc(/C=N/NC(=O)c3[nH]c4ccc(Br)cc4c3-c3ccccc3)o2)cc1`: the growth is 37.4%.

As to `CC(=O)Nc1ccc(-c2cn(-c3cccc(C(=O)Nc4cc(CN5CCOCC5)cc(C(F)(F)F)c4)c3)nn2)cn1`, the growth was -71.5% (active).

Consider `O=C(/C=C/Nc1ccccc1)c1ccc2c(c1)Nc1ccccc1S2`, for which the growth was 78.1%.

Consider `COc1ccc2[nH]c(O)c(N=NC(=O)COc3ccc(NC(=O)Nc4ccc(Cl)cc4)cc3)c2c1`, for which the growth is 83.8%.

In the case of `CN1CCCN(Cc2ccc(C(=O)Nc3cccc(Nc4ccc5cc(O)ccc5n4)c3)cc2C(F)(F)F)CC1`, the growth is 88.7%.

`CN1CCN(c2ccc(Nc3nc(NCCCNC(=O)c4ccc(Cl)cc4)c4sccc4n3)cc2)CC1`: the growth was 41.9%.

As to `CN(C)CCNC(=O)OCCCCOc1cc(O)c2c(=O)cc(-c3ccccc3)oc2c1`, the growth was -65.8% (active).

With `CCCCCCCCCCCCCCCCCCCC(=O)NCCc1c[nH]c2ccc(O)cc12`, the growth was 103%.

`N#Cc1c(-c2ccc(F)cc2)nc(SCc2ccc(F)cc2)nc1N1CCOCC1`: the growth is 73.2%.

Take `COc1ccc(-c2c(N)c(=O)n(C)c3ccccc23)cc1`: the growth is 57.2%.
